Data published in PubChem BioAssay (EPA / NIEHS).
Several values for one entry are separate records, joined by “and”; a condition that tells them apart may be missing. Equal entries are not always repeated. Some compounds were tested as several samples or in several runs, with calls that do not always agree. Activity calls are given as the source filed them. Rule for the calls: active = hit-call score of the fitted dose curve at least 0.9, where 1 is the maximum; inactive = score below 0.9.

How the values were obtained:
[1] = ATG_E_Box_CIS: Attagene CIS-FACTORIAL HepG2 Assay for human Enhancer Box (E-box) (AID 2282936); details: HepG2 E-box cis-reporter transcription, actives raise or lower the signal
Summary of the method: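 Fluorescent reporter fragments separated by capillary electrophoresis gave the signal; mRNA came from HepG2 cells transfected with cis-element reporters and treated 24 h. Curves fitted bidirectionally relative to DMSO controls.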

[2] = ATG_M_61_CIS: Attagene CIS-FACTORIAL HepG2 Assay for M61 Transcription Factor (Internal Marker) (AID 2282937); details: HepG2 Attagene CIS-FACTORIAL M61 internal marker reporter; actives raise or lower the signal
Summary of the method: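 Multiplexed reporter mRNA assay, HepG2 human hepatoma cells, 24 h treatment. Signal: FAM-labelled, HpaI-digested RT-PCR fragments by CE. Fit: bidirectional, baseline DMSO.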

[3] = ATG_EGR_CIS: Attagene CIS-FACTORIAL HepG2 Assay for human Early Growth Response 1 (EGR1) (AID 2282938); details: HepG2 Attagene CIS-FACTORIAL EGR reporter mRNA; actives raise or lower the signal
Summary of the method: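 Multiplexed cis-reporter system in human hepatoma HepG2 cells, transiently transfected. Cells are dosed for 24 h; reporter transcripts are amplified, fluorescently tagged and sized by capillary electrophoresis, with DMSO as negative control.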

[4] = ATG_M_19_CIS: Attagene CIS-FACTORIAL HepG2 Assay for M19 Transcription Factor (Internal Marker) (AID 2282939); details: HepG2 Attagene CIS-FACTORIAL M19 internal marker reporter; actives raise or lower the signal
Summary of the method: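 Internal marker readout, fitted in both directions against DMSO, from HepG2 cells carrying transfected cis-element reporter constructs; RT-PCR and capillary electrophoresis of reporter mRNA after 24 h exposure.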

[5] = ATG_ERE_CIS: Attagene CIS-FACTORIAL HepG2 Assay for Estrogen Response Element (ERE) (AID 2282940); details: HepG2 ERE cis-reporter, Attagene RNA transcript; actives raise or lower the signal
Summary of the method: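 After 24 h compound treatment, RNA from transfected HepG2 cells was reverse-transcribed, reporter cDNA PCR-amplified, FAM-labelled, HpaI-cut and resolved by capillary electrophoresis. ERE-driven cis reporter transcripts reflect endogenous factors; gain or loss scored against DMSO.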

[6] = ATG_Ets_CIS: Attagene CIS-FACTORIAL HepG2 Assay for human Erythroblast Transformation Specific (ETS) (AID 2282941); details: HepG2 ETS cis-reporter transcription, actives raise or lower the signal
Summary of the method: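 RT-PCR/capillary electrophoresis fluorescence read-out of reporter mRNA; HepG2 transient multi-reporter transfection; 24 h compound exposure; gain or loss of signal fitted bidirectionally relative to DMSO.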

[7] = molecular target: Hepatocyte nuclear factor 3-beta (Homo sapiens) (UniProt Q9Y261); test: ATG_FoxA2_CIS: Attagene CIS-FACTORIAL HepG2 Assay for human Forkhead box A2 (FOXA2) (AID 2282942); details: HepG2 cis-reporter transcription factor activity, 24 h; actives raise or lower the signal
Hepatocyte nuclear factor 3-beta (Homo sapiens), sequence (Q9Y261 whole entry, looked up): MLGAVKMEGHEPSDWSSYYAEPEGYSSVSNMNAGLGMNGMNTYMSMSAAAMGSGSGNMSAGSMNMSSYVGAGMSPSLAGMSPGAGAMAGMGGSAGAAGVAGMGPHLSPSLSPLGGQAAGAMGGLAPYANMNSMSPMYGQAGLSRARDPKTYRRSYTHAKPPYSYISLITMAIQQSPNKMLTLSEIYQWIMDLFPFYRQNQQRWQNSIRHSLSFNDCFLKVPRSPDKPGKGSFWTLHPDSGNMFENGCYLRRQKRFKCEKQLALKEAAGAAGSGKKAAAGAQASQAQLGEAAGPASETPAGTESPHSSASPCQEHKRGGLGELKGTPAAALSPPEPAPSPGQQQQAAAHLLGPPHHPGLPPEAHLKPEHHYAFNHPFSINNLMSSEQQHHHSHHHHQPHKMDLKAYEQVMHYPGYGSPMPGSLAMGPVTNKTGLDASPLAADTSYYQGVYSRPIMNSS
Summary of the method: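 Multiplexed cis-element reporter assay in transiently transfected HepG2. Twenty-four hours post-dosing, RNA was reverse-transcribed, amplified, FAM-labelled, HpaI-digested and separated by CE. Activity gain or loss relative to DMSO.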

[8] = ATG_FoxO_CIS: Attagene CIS-FACTORIAL HepG2 Assay for human Forkhead box O (FoxO) (AID 2282943); details: HepG2 Attagene cis-reporter, FoxO element, mRNA; actives raise or lower the signal
Summary of the method: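 Endogenous transcription factor activity read from multiplexed cis-promoter reporter transcripts in transiently transfected HepG2, 24 h after dosing. Reporter RNA measured via RT-PCR plus capillary electrophoresis of FAM-labeled products; gain or loss relative to DMSO.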

[9] = ATG_GATA_CIS: Attagene CIS-FACTORIAL HepG2 Assay for human GATA Binding Protein (AID 2282944); details: HepG2 GATA cis-element reporter, Attagene multiplex mRNA; actives raise or lower the signal
Summary of the method: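 Reporter transcripts from a GATA cis-regulated unit, among multiplexed reporters in transfected HepG2 cells, were measured by RT-PCR with capillary electrophoresis after 24 h dosing. Induction or loss scored relative to DMSO.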

[10] = ATG_GLI_CIS: Attagene CIS-FACTORIAL HepG2 Assay for human Zinc Finger Protein GLI1 (AID 2282945); details: HepG2, Attagene cis-factorial reporter mRNA, GLI element; actives raise or lower the signal
Summary of the method: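 Bidirectional curve fits relative to DMSO, using reporter mRNA levels from RT-PCR plus capillary electrophoresis. Cells were HepG2 transiently carrying cis-regulated reporter constructs, harvested 24 h after dosing.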

[11] = ATG_GRE_CIS: Attagene CIS-FACTORIAL HepG2 Assay for human Glucocorticoid Response Elements (GRE) (AID 2282947); details: HepG2 GRE cis-reporter, Attagene multiplex mRNA; actives raise or lower the signal
Summary of the method: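 Multiplexed cis-reporter mRNA induction, HepG2, 24 h post-dose. RT-PCR, FAM-labelled, HpaI-digested amplicons by CE. Bidirectional fit vs DMSO.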

[12] = ATG_M_32_CIS: Attagene CIS-FACTORIAL HepG2 Assay for M32 Transcription Factor (Internal Marker) (AID 2282949); details: HepG2 Attagene cis-factorial M32 reporter, mRNA; actives raise or lower the signal;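 note: background control marker of the multiplexed CIS panel rather than a real target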
Summary of the method: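 Transient MRTU transfection of HepG2; 24 h compound treatment; TriZol RNA, oligo(dT) RT, reporter PCR, 6-FAM primer extension, HpaI cut, CE. Gain/loss of signal vs DMSO.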

[13] = ATG_M_06_CIS: Attagene CIS-FACTORIAL HepG2 Assay for M06 Transcription Factor (Internal Marker) (AID 2282950); details: HepG2 Attagene CIS-FACTORIAL M06 internal marker reporter; actives raise or lower the signal
Summary of the method: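 Serves as a background control readout. Transfected HepG2 exposed to compounds for 24 h, then reporter transcripts quantified by fluorescent RT-PCR and capillary electrophoresis. Both directions fitted against DMSO baseline.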

[14] = molecular target: Hypoxia-inducible factor 1-alpha (Homo sapiens) (UniProt Q16665); test: ATG_HIF1a_CIS: Attagene CIS-FACTORIAL HepG2 Assay for human Hypoxia Inducible Factor 1 (HIF1A) (AID 2282951); details: HepG2 Attagene cis-factorial HIF1a reporter transcription; actives raise or lower the signal
Hypoxia-inducible factor 1-alpha (Homo sapiens), sequence (Q16665 whole entry, looked up): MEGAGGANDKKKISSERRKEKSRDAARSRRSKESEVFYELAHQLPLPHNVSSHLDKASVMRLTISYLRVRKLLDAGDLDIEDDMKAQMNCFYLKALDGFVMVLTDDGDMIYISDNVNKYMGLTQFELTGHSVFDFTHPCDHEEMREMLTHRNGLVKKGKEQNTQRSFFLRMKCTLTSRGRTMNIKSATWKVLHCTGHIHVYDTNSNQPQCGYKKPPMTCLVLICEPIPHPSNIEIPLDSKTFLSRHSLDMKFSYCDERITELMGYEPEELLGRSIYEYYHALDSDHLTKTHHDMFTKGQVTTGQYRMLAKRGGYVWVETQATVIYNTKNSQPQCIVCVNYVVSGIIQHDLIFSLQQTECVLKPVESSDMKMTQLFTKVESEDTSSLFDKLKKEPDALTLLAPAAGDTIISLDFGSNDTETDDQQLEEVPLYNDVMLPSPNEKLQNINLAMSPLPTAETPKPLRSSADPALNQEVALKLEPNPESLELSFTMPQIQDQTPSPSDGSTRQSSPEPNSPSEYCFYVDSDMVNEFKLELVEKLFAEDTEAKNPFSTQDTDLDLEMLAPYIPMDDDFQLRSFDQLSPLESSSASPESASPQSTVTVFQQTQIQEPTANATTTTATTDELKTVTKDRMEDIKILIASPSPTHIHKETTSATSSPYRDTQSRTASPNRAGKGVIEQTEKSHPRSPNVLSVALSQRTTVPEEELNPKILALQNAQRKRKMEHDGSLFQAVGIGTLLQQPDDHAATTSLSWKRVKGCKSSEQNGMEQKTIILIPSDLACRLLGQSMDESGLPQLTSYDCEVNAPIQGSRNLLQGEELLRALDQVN
Summary of the method: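 Cis-element reporter constructs were transiently transfected into HepG2 cells, which were treated for 24 h; reporter RNA was reverse-transcribed, amplified, labelled and resolved by capillary electrophoresis.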

[15] = molecular target: Hepatocyte nuclear factor 6 (Homo sapiens) (UniProt Q9UBC0); test: ATG_HNF6_CIS: Attagene CIS-FACTORIAL HepG2 Assay for human Hepatocyte Nuclear Factor 6 (HNF6) (AID 2282952); details: HepG2 Attagene cis-factorial HNF6 reporter transcription; actives raise or lower the signal
Hepatocyte nuclear factor 6 (Homo sapiens), sequence (Q9UBC0 whole entry, looked up): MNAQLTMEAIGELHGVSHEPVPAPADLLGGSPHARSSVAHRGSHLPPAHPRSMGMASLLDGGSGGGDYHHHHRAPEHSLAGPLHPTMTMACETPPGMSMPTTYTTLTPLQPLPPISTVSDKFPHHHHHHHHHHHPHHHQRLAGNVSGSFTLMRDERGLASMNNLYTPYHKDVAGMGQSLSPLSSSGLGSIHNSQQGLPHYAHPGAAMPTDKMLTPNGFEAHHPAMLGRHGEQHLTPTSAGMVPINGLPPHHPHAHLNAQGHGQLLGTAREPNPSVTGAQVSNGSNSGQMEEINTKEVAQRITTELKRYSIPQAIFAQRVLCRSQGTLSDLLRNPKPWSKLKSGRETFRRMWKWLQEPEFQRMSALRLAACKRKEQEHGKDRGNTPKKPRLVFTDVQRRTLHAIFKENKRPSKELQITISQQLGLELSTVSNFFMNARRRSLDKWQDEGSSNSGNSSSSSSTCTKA
Summary of the method: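 Activity values derive from bidirectional fitting against DMSO of reporter mRNA levels, measured by capillary electrophoresis of labelled RT-PCR products from HepG2 cells exposed 24 h.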

[16] = molecular target: Heat shock factor protein 1 (Homo sapiens) (UniProt Q00613); test: ATG_HSE_CIS: Attagene CIS-FACTORIAL HepG2 Assay for human Heat Shock Transcription Factor 1 (HSE) (AID 2282953); details: HepG2 HSE cis-reporter, Attagene RNA transcription; actives raise or lower the signal
Heat shock factor protein 1 (Homo sapiens), sequence (Q00613 whole entry, looked up): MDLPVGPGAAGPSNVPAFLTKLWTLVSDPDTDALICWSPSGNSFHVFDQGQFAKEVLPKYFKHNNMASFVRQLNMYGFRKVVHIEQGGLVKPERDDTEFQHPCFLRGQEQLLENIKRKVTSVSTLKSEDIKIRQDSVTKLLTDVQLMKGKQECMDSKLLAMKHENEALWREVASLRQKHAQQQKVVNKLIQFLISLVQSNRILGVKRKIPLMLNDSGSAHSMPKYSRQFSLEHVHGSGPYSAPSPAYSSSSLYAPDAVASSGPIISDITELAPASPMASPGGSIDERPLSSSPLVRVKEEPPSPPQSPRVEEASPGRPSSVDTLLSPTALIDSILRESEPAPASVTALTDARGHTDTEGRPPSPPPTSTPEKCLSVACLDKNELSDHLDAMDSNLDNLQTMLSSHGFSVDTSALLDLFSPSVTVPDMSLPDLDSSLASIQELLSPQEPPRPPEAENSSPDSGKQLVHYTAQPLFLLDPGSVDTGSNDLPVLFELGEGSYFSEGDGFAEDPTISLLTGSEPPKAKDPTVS
Summary of the method: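 Endogenous transcription factor activity in transiently transfected HepG2, read as reporter mRNA by RT-PCR with fluorescent capillary electrophoresis after 24 h. Gain or loss of signal fitted versus DMSO baseline.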

[17] = ATG_MRE_CIS: Attagene CIS-FACTORIAL HepG2 Assay for human Metal Responsive Element (MRE) (AID 2282954); details: HepG2 MRE cis-reporter transcription, Attagene multiplex; actives raise or lower the signal
Summary of the method: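 Multiplexed cis-reporter assay in human HepG2 liver cells, 24 h incubation with test chemical. Reporter transcripts measured by RT-PCR and capillary electrophoresis; values from bidirectional curve fitting versus DMSO.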

[18] = molecular target: Bile acid receptor (Homo sapiens) (UniProt Q96RI1); test: ATG_IR1_CIS: Attagene CIS-FACTORIAL HepG2 Assay for human Nuclear Receptor Subfamily 1 Group H Member 4 (NR1H4), IR1 submotif (AID 2282946); details: IR1 reporter transcription, actives raise or lower the signal
Bile acid receptor (Homo sapiens), sequence (Q96RI1 whole entry, looked up): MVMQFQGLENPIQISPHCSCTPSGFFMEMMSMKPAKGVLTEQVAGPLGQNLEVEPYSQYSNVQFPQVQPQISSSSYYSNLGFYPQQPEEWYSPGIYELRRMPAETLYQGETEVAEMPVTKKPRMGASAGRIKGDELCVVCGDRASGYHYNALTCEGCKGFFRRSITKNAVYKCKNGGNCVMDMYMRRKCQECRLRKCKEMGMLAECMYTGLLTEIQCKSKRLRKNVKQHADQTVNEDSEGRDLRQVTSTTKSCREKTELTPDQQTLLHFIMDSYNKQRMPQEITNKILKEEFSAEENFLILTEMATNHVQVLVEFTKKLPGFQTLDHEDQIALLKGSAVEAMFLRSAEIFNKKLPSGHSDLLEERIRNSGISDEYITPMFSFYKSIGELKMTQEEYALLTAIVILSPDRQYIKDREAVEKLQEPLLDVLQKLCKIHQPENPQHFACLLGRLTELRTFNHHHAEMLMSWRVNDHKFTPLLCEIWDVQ
Summary of the method: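 HepG2 cells transiently transfected with multiplexed cis-element reporter units read endogenous transcription factor activity. After 24 h compound exposure, reporter mRNA was quantified by RT-PCR, fluorescent labelling, HpaI digestion and capillary electrophoresis; bidirectional fitting versus DMSO baseline.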

[19] = ATG_PBREM_CIS: Attagene CIS-FACTORIAL HepG2 Assay for human Phenobarbital-responsive Enhancer Module (PBREM) (AID 2282955); details: HepG2 PBREM cis-reporter, Attagene multiplexed transcription; actives raise or lower the signal
Summary of the method: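 Multiplexed cis-reporter readout in human hepatoma HepG2 cells; PBREM-regulated transcript quantified after 24 h exposure by fluorescent RT-PCR fragment analysis. Signal changes up or down fitted relative to DMSO.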

[20] = ATG_ISRE_CIS: Attagene CIS-FACTORIAL HepG2 Assay for human Interferon Regulatory Factor 1 (IRF1) binding to an Interferon-Stimulated Response Element (ISRE) (AID 2282948); details: HepG2 ISRE cis-reporter (Attagene), mRNA transcription readout; actives raise or lower the signal
Summary of the method: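 Read-out: fluorescent RT-PCR products resolved by capillary electrophoresis, reporting endogenous transcription factor activity via ISRE-driven reporter mRNA in transfected HepG2 cells dosed for 24 h; gain or loss fitted relative to DMSO.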

Measured: AC50

Cc1ccc(O)c(C)c1
not listed: [18] | [19] | [20]
inactive: all other assays above

Oc1ccc(Cl)cc1Cl
active: [5] 75.9 µM
not listed: [20]
inactive: all other assays above

Oc1ccc(C(c2ccc(O)cc2)(C(F)(F)F)C(F)(F)F)cc1
inactive: [1] | [2] | [3] | [4] | [6] | [7] | [9] | [10] | [11] | [20] | [12] | [14] | [15] | [19]
active: [3] 11.1 µM and 16.5 µM | [5] 127 nM [middle of 4 runs] | [6] 15.5 µM and 17.5 µM | [20] 20.1 µM and 11.1 µM | [16] 16.3 µM [middle of 4 runs] | [17] 16.2 µM [middle of 4 runs]

CCCCCCCCCC[N+](C)(C)CCCCCCCCCC
active: [1] 40.8 µM | [3] 6.79 µM | [9] 100 µM | [10] 100 µM | [18] 5.11 µM | [11] 8.55 µM | [17] 4.45 µM
not listed: [20]
inactive: all other assays above

O=C(NC(=O)c1cc(F)c(F)cc1Cl)Nc1cc(F)ccc1N1CCC(C(=O)O)CC1
not listed: [13] | [18] | [19]
inactive: all other assays above

Cc1cccc([N+](=O)[O-])c1
active: [14] 181 µM
not listed: [19]
inactive: all other assays above
